Experimental data published in PubChem BioAssay AID1159580 (chemical genetic matrix, 2015).
Values joined by “and” are separate entries in the source; they are usually repeats but may differ in a detail not shown here. Identical values can stand only once. The whole screen tested about 5,500 compounds, of which about 2,000 (36%) were called active. About 18% were inconclusive and are not listed. No stated cut-off is given here; in the data, active means normalized growth mostly below about 0.91 (no sharp cut-off); inconclusive means no clear call, values can overlap the other calls; inactive means mostly above about 0.92. This is one part of the list.

Assay: chemical genetic growth profiling, strain panel (AID 1159580);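 further: tested at 20 µM; growth read once vehicle control cultures reached saturation at 30 °C; 1 = growth at the plate median or of vehicle wells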
Conditions: S. cerevisiae deletion strains, growth OD

Measured: normalized growth

CC(C)c1ccc2c(c1O)CC[C@H]1C3=C(CC[C@]21C)C(=O)OC3
0.646 (active) and 0.956 (inactive): locus YJL095W, strain BCK1, stronger effect = lower value
0.661 (active) and 0.918 (inactive): locus YHR030C, strain SLT2, stronger effect = lower value
active: locus YAL013W, strain DEP1, stronger effect = lower value 0.847 | locus YDL074C, strain BRE1, stronger effect = lower value 0.617 | locus YDL134C, strain PPH21, stronger effect = lower value 0.8 | locus YDL192W, strain arf1, stronger effect = lower value 0.898 | locus YDR137W, strain rgp1, stronger effect = lower value 0.825 | locus YDR162C, strain NBP2, stronger effect = lower value 0.81 | locus YDR318W, strain mcm21, stronger effect = lower value 0.886 | locus YDR392W, strain spt3, stronger effect = lower value 0.542 | locus YDR502C, strain sam2, stronger effect = lower value 0.913 | locus YEL061C, strain CIN8, stronger effect = lower value 0.772 | locus YER155C, strain BEM2 (second series), stronger effect = lower value 0.807 | locus YER155C, strain BEM2, stronger effect = lower value 0.846 | locus YER167W, strain BCK2, stronger effect = lower value 0.781 | locus YGL086W, strain mad1, stronger effect = lower value 0.867 | locus YGL248W, strain PDE1, stronger effect = lower value 0.754 | locus YGR078C, strain PAC10, stronger effect = lower value 0.718 | locus YHR129C, strain ARP1, stronger effect = lower value 0.798 | locus YHR142W, strain chs7, stronger effect = lower value 0.867 | locus YIL066C, strain RNR3, stronger effect = lower value 0.601 | locus YJL129C, strain trk1, stronger effect = lower value 0.856 | locus YJL187C, strain SWE1 (second series), stronger effect = lower value 0.86
inactive: locus YAL021C, strain ccr4, stronger effect = lower value 0.999 | locus YAL026C, strain drs2, stronger effect = lower value 0.946 | locus YAL030W, strain snc1, stronger effect = lower value 0.969 | locus YBL061C, strain skt5, stronger effect = lower value 0.962 | locus YBR009C, strain hhf1, stronger effect = lower value 0.96 | locus YBR021W, strain FUR4, stronger effect = lower value 0.903 | locus YBR023C, strain chs3, stronger effect = lower value 0.957 | locus YBR171W, strain sec66, stronger effect = lower value 0.935 | locus YBR229C, strain ROT2, stronger effect = lower value 0.97 | locus YBR231C, strain swc5, stronger effect = lower value 0.957 | locus YBR279W, strain paf1, stronger effect = lower value 0.979 | locus YCL011C, strain gbp2, stronger effect = lower value 0.933 | locus YCL016C, strain dcc1, stronger effect = lower value 0.973 | locus YCL029C, strain bik1, stronger effect = lower value 0.912 | locus YCL061C, strain MRC1, stronger effect = lower value 0.925 | locus YCL069W, strain vba3, stronger effect = lower value 0.95 | locus YCR088W, strain abp1, stronger effect = lower value 0.933 | locus YDL005C, strain med2, stronger effect = lower value 0.961 | locus YDL035C, strain GPR1, stronger effect = lower value 0.943 | locus YDL040C, strain nat1, stronger effect = lower value 0.965 | locus YDL101C, strain DUN1, stronger effect = lower value 0.943 | locus YDL185W, strain tfp1, stronger effect = lower value 0.988 | locus YDR001C, strain nth1, stronger effect = lower value 0.935 | locus YDR069C, strain doa4, stronger effect = lower value 0.996 | locus YDR101C, strain arx1, stronger effect = lower value 0.968 | locus YDR150W, strain NUM1, stronger effect = lower value 0.959 | locus YDR159W, strain sac3, stronger effect = lower value 1 | locus YDR195W, strain ref2 1.01 | locus YDR297W, strain sur2, stronger effect = lower value 0.966 | locus YDR334W, strain swr1, stronger effect = lower value 0.956 | locus YDR335W, strain msn5, stronger effect = lower value 0.973 | locus YDR388W, stronger effect = lower value 0.99 | locus YEL003W, strain gim4, stronger effect = lower value 0.936 | locus YEL037C, strain rad23, stronger effect = lower value 0.941 | locus YEL061C, strain CIN8 (second series), stronger effect = lower value 0.939 | locus YER015W, strain faa2, stronger effect = lower value 0.961 | locus YER016W, strain bim1, stronger effect = lower value 0.976 | locus YER110C, stronger effect = lower value 0.943 | locus YER111C, strain swi4, stronger effect = lower value 0.946 | locus YFR010W, strain ubp6, stronger effect = lower value 0.952 | locus YGL078C, strain dbp3, stronger effect = lower value 0.962 | locus YGL167C, strain pmr1, stronger effect = lower value 0.967 | locus YGL173C, strain kem1, stronger effect = lower value 0.971 | locus YGL227W, strain vid30, stronger effect = lower value 0.945 | locus YGL240W, strain doc1, stronger effect = lower value 0.953 | locus YGL253W, strain hxk2, stronger effect = lower value 0.987 | locus YGR135W, strain pre9, stronger effect = lower value 0.953 | locus YGR252W, strain gcn5, stronger effect = lower value 0.916 | locus YHR013C, strain ard1, stronger effect = lower value 1.02 | locus YHR027C, strain rpn1, stronger effect = lower value 0.994 | locus YHR079C, strain IRE1 (second series), stronger effect = lower value 0.959 | locus YHR079C, strain IRE1, stronger effect = lower value 0.927 | locus YHR094C, strain hxt1, stronger effect = lower value 0.971 | locus YHR200W, strain rpn10, stronger effect = lower value 0.957 | locus YIL073C, strain SPO22, stronger effect = lower value 0.844 | locus YIL125W, strain kgd1, stronger effect = lower value 0.954 | locus YIR030C, strain dcg1, stronger effect = lower value 0.965 | locus YJL092W, strain hpr5, stronger effect = lower value 0.941 | locus YJL095W, strain BCK1 (second series), stronger effect = lower value 0.97 | locus YJL115W, strain asf1, stronger effect = lower value 0.956 | locus YJL134W, strain LCB3, stronger effect = lower value 0.975 | locus YJL154C, strain vps35, stronger effect = lower value 0.95 | locus YJL164C, strain tpk1, stronger effect = lower value 0.953 | locus YJL166W, strain qcr8, stronger effect = lower value 0.987 | locus YJL168C, strain set2, stronger effect = lower value 0.989
